Results as given in the supplement of paper PMC6411743.
± gives the standard deviation of the averaged measurements. The full data set covers some 6,500 targets. This sample favours those with the largest changes.

Assays:
Experiment in all cases: NP40-soluble protein abundance relative to vehicle (solubility fold change) (ratio); higher = more soluble protein in presence of ATP
A6NG45|Q13162 = target: T1, A6NG45|Q13162 (UniProt Q13162)
T1 sequence (whole entry): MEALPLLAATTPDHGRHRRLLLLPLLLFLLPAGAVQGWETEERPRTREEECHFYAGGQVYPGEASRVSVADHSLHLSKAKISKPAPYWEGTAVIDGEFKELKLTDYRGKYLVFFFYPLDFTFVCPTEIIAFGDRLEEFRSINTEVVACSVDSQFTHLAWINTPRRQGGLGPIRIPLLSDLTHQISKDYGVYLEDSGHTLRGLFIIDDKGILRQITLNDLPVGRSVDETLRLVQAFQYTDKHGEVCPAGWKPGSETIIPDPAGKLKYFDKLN
How it was run: (§1)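 In three independent experiments, Jurkat crude lysate made by Dounce homogenisation was treated for 10 min at room temperature and then 3 min at 37 °C with eight concentrations ranging from 0.1 to 10 mM. It was then solubilised with 0.8% NP40 plus benzonase for 60 min at 4 °C and ultracentrifuged. The supernatant was TMT-labelled for LC-MS/MS, and each value is the fold change against the detergent-processed vehicle for the same replicate, using vsn-normalised intensities.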

E7ET89|Q86UW9|Q86UW9-2 = target: T2, E7ET89|Q86UW9|Q86UW9-2 (UniProt Q86UW9)
T2 sequence (whole entry): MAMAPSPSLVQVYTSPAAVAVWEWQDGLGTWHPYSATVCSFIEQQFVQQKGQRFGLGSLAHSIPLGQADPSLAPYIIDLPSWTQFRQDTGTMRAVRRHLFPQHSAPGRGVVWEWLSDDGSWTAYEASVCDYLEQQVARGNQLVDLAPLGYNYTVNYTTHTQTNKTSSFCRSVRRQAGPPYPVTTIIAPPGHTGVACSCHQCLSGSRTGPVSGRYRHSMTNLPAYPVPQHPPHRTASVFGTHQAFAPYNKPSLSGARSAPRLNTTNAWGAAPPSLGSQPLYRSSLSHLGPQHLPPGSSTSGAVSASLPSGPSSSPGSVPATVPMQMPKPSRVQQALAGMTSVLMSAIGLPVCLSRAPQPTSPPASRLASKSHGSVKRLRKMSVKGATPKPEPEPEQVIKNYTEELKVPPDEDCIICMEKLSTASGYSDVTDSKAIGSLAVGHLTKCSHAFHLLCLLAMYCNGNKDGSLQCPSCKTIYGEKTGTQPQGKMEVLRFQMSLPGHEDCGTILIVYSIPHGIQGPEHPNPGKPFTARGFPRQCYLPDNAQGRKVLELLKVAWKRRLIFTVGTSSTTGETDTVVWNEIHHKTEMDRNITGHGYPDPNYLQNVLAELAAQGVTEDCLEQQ
How it was run: as §1

F5GY05|A0A0D9SEJ5|Q96EK7 = target: T3, F5GY05|A0A0D9SEJ5|Q96EK7 (UniProt Q96EK7)
T3 sequence (whole entry): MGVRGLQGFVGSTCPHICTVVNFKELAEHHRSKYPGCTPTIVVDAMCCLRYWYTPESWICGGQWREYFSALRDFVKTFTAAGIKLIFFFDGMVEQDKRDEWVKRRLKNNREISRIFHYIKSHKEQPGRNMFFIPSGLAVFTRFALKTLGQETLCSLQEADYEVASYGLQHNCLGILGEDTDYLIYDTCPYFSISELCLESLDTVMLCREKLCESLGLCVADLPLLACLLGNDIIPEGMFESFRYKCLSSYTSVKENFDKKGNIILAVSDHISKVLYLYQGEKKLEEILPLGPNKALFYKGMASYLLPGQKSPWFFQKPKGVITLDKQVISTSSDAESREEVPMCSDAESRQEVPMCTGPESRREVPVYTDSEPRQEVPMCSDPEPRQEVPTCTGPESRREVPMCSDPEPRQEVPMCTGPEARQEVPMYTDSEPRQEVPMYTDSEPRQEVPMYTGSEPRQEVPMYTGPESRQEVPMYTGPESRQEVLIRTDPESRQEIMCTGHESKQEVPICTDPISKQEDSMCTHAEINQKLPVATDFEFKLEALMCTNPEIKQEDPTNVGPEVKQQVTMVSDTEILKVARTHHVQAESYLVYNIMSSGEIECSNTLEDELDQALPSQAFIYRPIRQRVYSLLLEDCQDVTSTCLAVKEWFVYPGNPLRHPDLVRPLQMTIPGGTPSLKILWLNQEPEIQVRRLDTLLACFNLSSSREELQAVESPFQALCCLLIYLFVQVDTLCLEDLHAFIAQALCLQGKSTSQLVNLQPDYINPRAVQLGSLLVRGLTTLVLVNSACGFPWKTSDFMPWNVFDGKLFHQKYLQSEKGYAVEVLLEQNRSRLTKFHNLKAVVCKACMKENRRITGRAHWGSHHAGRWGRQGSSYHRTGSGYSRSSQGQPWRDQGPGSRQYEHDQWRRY
How it was run: as §1

F5H514|O95267|O95267-2 = target: T4, F5H514|O95267|O95267-2 (UniProt O95267)
T4 sequence (whole entry): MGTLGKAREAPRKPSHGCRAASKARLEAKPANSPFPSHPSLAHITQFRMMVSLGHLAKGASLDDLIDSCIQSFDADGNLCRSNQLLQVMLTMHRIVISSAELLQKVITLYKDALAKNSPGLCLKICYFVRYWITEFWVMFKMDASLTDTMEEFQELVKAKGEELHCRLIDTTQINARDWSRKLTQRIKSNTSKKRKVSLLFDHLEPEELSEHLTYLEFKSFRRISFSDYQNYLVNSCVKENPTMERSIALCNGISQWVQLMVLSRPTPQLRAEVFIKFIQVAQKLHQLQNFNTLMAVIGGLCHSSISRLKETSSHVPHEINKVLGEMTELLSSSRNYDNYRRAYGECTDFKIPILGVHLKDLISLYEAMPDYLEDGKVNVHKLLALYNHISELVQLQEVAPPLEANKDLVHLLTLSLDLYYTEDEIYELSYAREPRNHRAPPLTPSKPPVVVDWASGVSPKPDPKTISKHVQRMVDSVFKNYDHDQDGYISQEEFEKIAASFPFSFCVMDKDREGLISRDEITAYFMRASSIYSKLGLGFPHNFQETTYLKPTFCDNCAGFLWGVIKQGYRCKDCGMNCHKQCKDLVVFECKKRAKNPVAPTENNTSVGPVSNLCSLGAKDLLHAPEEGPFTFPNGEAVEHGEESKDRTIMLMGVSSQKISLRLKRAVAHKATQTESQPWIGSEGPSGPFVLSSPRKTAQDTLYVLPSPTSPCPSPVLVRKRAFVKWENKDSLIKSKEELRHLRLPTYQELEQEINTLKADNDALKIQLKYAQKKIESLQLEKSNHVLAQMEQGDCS
How it was run: as §1

Nc1ncnc2c1ncn2[C@@H]1O[C@H](COP(=O)(O)OP(=O)(O)OP(=O)(O)O)[C@@H](O)[C@H]1O [adenosine triphosphate]
NP40-soluble protein abundance (A6NG45|Q13162; concentration: 1mM): 1.07 ± 0.057
NP40-soluble protein abundance (A6NG45|Q13162; concentration: 2mM): 1.01 ± 0.042
NP40-soluble protein abundance (A6NG45|Q13162; concentration: 4mM): 0.975 ± 0.041
NP40-soluble protein abundance (A6NG45|Q13162; concentration: 6mM): 0.953 ± 0.07
NP40-soluble protein abundance (A6NG45|Q13162; concentration: 8mM): 1.03 ± 0.034
NP40-soluble protein abundance (A6NG45|Q13162; concentration: 10mM): 0.992 ± 0.033
NP40-soluble protein abundance (E7ET89|Q86UW9|Q86UW9-2; concentration: 1mM): 0.936 ± 0.2
NP40-soluble protein abundance (E7ET89|Q86UW9|Q86UW9-2; concentration: 2mM): 1.09 ± 0.15
NP40-soluble protein abundance (E7ET89|Q86UW9|Q86UW9-2; concentration: 4mM): 1.05 ± 0.11
NP40-soluble protein abundance (E7ET89|Q86UW9|Q86UW9-2; concentration: 6mM): 1.04 ± 0.039
NP40-soluble protein abundance (E7ET89|Q86UW9|Q86UW9-2; concentration: 8mM): 1.03 ± 0.086
NP40-soluble protein abundance (E7ET89|Q86UW9|Q86UW9-2; concentration: 10mM): 1.04 ± 0.035
NP40-soluble protein abundance (F5GY05|A0A0D9SEJ5|Q96EK7; concentration: 1mM): 1.03 ± 0.013
NP40-soluble protein abundance (F5GY05|A0A0D9SEJ5|Q96EK7; concentration: 2mM): 1.0493 ± 0.001
NP40-soluble protein abundance (F5GY05|A0A0D9SEJ5|Q96EK7; concentration: 4mM): 1.07 ± 0.017
NP40-soluble protein abundance (F5GY05|A0A0D9SEJ5|Q96EK7; concentration: 6mM): 1.06 ± 0.06
NP40-soluble protein abundance (F5GY05|A0A0D9SEJ5|Q96EK7; concentration: 8mM): 1.07 ± 0.02
NP40-soluble protein abundance (F5GY05|A0A0D9SEJ5|Q96EK7; concentration: 10mM): 1.08 ± 0.052
NP40-soluble protein abundance (F5H514|O95267|O95267-2; concentration: 1mM): 1.04 ± 0.12
NP40-soluble protein abundance (F5H514|O95267|O95267-2; concentration: 2mM): 1.09 ± 0.046
NP40-soluble protein abundance (F5H514|O95267|O95267-2; concentration: 4mM): 1.19 ± 0.15
NP40-soluble protein abundance (F5H514|O95267|O95267-2; concentration: 6mM): 1.21 ± 0.13
NP40-soluble protein abundance (F5H514|O95267|O95267-2; concentration: 8mM): 1.14 ± 0.065
NP40-soluble protein abundance (F5H514|O95267|O95267-2; concentration: 10mM): 1.24 ± 0.15
